From PubChem BioAssay
Sampled rows, rich in hits. Any-hit rate of the full collection: about 4.5%.
Jurkat NFkB inh – inhibitors of induced NF-kB luciferase reporter, primary screen, TCR NF-kB activation inhibitor project, cell-based, luminescence, uHTS; Jurkat, PMA/ionomycin-induced NF-kB luciferase reporter; inhibition, % at 4 µM; hit rate 0.53% among 330,000; in the data active = inhibition above about 50%
Gli-Sufu block – Gli-Sufu pathway antagonists, primary screen, luciferase luminescence, Sufu-KO-LIGHT cells, uHTS; Sufu-KO-LIGHT fibroblasts, Gli luciferase reporter luminescence; inhibition, % at 5 µM; hit rate 0.74% among 340,000; AID 588413, 2011;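 active = inhibition above about 55%, limit read from the data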;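 also: 0% = DMSO-treated cells and 100% = wells with medium but no cells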
697 NFkB inh – inhibitors of PMA/ionomycin-induced NF-kB reporter, 697 cells, primary screen, B-cell NF-kB inhibitor project, cell-based, luminescence, uHTS | inhibition, % at 4 µM | hit rate 0.33% among 330,000 | 697 B-cell NF-kB luciferase reporter, 16 h; in the data active = inhibition above about 35%
aSyn UTR inh – MLPCN primary screen, SNCA 5' untranslated region; inhibition, % (tested at 7.5 µM); alpha-synuclein 5'UTR reporter, inhibitor activity; AID 1813, 2009; hit rate 0.82% among 300,000; in the data active = inhibition above about 60%;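 also: H4 neuroglioblastoma cells stably carrying SNCA 5'UTR luciferase fusion; 0% = DMSO wells and 100% = positive control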
CSC inhib – cancer stem cell viability inhibitors, primary screen, luminescence; cancer stem cell-like cells viability; hit rate 1.1% among 300,000; AID 2717, 2010; inhibition, % at 7.5 µM; in the data active = inhibition above about 75%; tested in HMLE shEcad cells
Mdm2 MdmX PPI – inhibitors of human Mdm2-MdmX association, primary screen, cell-based, luminescence, split luciferase, SaOS-2, uHTS | SaOS-2 split-luciferase Mdm2/MdmX complementation | hit rate 3% among 330,000 | inhibition, % at 8 µM | Protein Mdm4 (Homo sapiens) + E3 ubiquitin-protein ligase Mdm2 (Homo sapiens), …;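 active = inhibition of at least 50% at 8 µM in the primary screen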
Target sequence (O15151 whole entry, looked up): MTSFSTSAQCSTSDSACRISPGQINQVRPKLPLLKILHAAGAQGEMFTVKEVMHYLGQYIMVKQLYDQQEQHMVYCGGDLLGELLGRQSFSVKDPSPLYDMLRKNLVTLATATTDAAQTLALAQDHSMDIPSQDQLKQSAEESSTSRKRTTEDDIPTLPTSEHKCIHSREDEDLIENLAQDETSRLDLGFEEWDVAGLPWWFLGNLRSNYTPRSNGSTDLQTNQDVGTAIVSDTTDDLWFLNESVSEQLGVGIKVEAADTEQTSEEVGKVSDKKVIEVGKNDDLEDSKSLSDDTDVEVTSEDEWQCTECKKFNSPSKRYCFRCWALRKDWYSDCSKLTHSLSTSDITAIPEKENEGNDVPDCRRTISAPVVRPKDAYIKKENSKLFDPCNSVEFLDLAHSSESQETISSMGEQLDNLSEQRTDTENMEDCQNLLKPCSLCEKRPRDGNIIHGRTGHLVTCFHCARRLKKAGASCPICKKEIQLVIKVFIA
Target sequence (Q00987 whole entry, looked up): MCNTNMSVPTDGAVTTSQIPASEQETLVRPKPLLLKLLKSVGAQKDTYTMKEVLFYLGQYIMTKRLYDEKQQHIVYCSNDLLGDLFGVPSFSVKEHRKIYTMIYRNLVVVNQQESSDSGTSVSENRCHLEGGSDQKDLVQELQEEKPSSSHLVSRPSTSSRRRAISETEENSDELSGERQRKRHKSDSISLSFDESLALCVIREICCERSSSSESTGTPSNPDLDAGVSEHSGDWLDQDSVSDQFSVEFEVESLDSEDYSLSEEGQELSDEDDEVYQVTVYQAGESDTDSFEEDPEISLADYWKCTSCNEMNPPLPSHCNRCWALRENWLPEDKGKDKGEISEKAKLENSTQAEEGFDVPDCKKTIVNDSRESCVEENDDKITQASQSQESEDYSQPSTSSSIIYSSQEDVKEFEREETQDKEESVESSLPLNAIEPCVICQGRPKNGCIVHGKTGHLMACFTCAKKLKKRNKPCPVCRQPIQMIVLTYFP
Jurkat NFkB conf – PMA/ionomycin-induced NF-kB reporter inhibitors, Jurkat retest, confirmation, T-cell NF-kB inhibitor project, cell-based, luminescence, single concentration; hit rate 27% among 2,700; inhibition, % at 4 µM; shares compounds with Jurkat NFkB inh; Jurkat NF-kB luciferase, 16 h;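 active = inhibition reaching about 45% at 4 µM in either replicate, limit read from the data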;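 also: plate controls were PMA/ionomycin stimulated DMSO wells for no effect and unstimulated DMSO wells for full effect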
An asterisk follows results filed as active; · = no result shown.

SMILES	Jurkat NFkB inh	Gli-Sufu block	697 NFkB inh	aSyn UTR inh	CSC inhib	Mdm2 MdmX PPI	Jurkat NFkB conf
COc1ccc(OC)c(CN2CCN(c3ccc(S(=O)(=O)N4CCCC4)cn3)CC2)c1	-1.1	11.3	-7.8	·	28.6	2.8	·
COc1cccc(NC(=S)N(CCC(C)C)C2CCN(C(C)=O)CC2)c1	16.4	2.9	6.0	1.4	-0.4	-15.5	·
CN1CCSc2ccc(C(=O)Nc3cccc(F)c3)cc21	-153.1	-48.5	-1.1	-133.6	·	-210.9	-14.8
Cc1cccc(NC(=O)c2cc3ccccc3oc2=O)c1	-153.8	-76.5	-137.6	-25.0	-7.5	-95.8	-96.9
COc1cccc(C2SCC(=O)N2c2ccc(Br)cc2)c1OC (stereo not drawn)	12.2	8.5	10.1	11.7	·	7.9	·
O=C(O)c1ccc(C2NCC(c3ccccc3Cl)c3c2[nH]c2ccccc32)cc1 (stereo not drawn)	-4.1	13.8	17.3	13.3	-3.5	3.4	·
O=C(c1cc2cc(Cl)ccc2o1)N1CCCCCC1	-34.5	-51.5	-70.1	·	·	-70.5	·
O=[N+]([O-])c1ccc(Sc2ccc(Cl)c(Cl)c2)nc1	79.2*	-3.5	4.8	-12.1	-4.3	24.9	38.9
O=C(O)CN1C(=O)/C(=C/c2ccccc2Br)Oc2ccccc21	-6.0	-6.9	11.8	11.4	-1.6	0.9	·
COc1ccccc1C(=O)Nc1ccc(N2CCCCC2)cc1	-164.9	-105.0	-198.0	-65.9	-3.0	-190.0	-55.3
N#Cc1ccc(OCC(O)CN2CCC(C(O)(c3ccccc3)c3ccccc3)CC2)cc1 (stereo not drawn)	-0.8	1.7	-11.4	9.3	-0.9	-0.6	·
CCCOc1cccc(C2C(C(=O)c3cccs3)=C(O)C(=O)N2Cc2cccnc2)c1 (stereo not drawn)	8.2	-0.7	12.6	-5.8	-0.6	3.3	·
CCc1cc(C(=O)Cc2ccc(F)cc2)c(O)cc1O	3.7	2.0	-4.5	7.4	41.4	11.1	·
COc1cc2c(cc1O)CC[C@@H]1[C@@H]2CC[C@]2(C)[C@@H](O)CC[C@@H]12	61.2*	-12.1	-43.2	75.3*	52.7	42.4	53.5*
Cn1c(=O)n(C)c2cc(NC(=O)CSc3nc4ccccc4c(=O)[nH]3)ccc21	16.9	-20.2	25.7	-1.6	0.3	46.9	·
Oc1ccccc1Cc1c(O)ccc2ccccc12	0.0	-4.4	-10.2	10.4	18.8	-7.7	·
CCOC(=O)c1c(C)c(C(=O)N2CCN(c3ccc(F)cc3)CC2)c(C)n1C	9.4	2.8	9.5	15.2	-11.3	-14.2	·
COC(=O)c1[nH]c(C)c(/C(O)=C2\C(=O)C(=O)N(CCN3CCOCC3)C2c2cccs2)c1C (stereo not drawn)	-6.4	5.8	22.5	8.5	15.2	16.1	·
c1ccc(Nc2nc(-c3ccccc3)ns2)cc1	-189.7	-85.1	-228.4	-144.2	16.1	-254.9	-153.6
c1ccc(N2CCN(c3cnc4ccccc4n3)CC2)cc1	-152.1	4.4	-184.6	-76.9	10.2	-209.2	-98.2
CCN(C(=O)CSc1cccc[n+]1[O-])C1CCCCC1	-5.3	-5.2	8.8	·	-18.3	12.4	·
COc1ccc(NC(=O)c2ccc3ccccc3c2)cc1	-179.5	-92.6	-60.8	-92.0	3.6	-67.3	-148.9
O=c1c2ccccc2nc2n1CCc1c-2[nH]c2ccccc12	-193.5	-133.6	-175.6	·	77.7*	-83.9	-85.1
COc1cccc(/C=C/C(=O)OCC(=O)NCCC2=CCCCC2)c1	4.1	-8.7	19.6	-10.8	2.1	22.1	·
Clc1ccc2nc(-c3ccc(Br)s3)cn2c1	-178.8	-126.2	-150.8	-26.2	4.9	-87.5	-100.0
SMILES	Jurkat NFkB inh	Gli-Sufu block	697 NFkB inh	aSyn UTR inh	CSC inhib	Mdm2 MdmX PPI	Jurkat NFkB conf
CCN(CC)C(=O)C1CCCN(C(=O)c2oc3ccc(C)cc3c2C)C1 (stereo not drawn)	-10.9	-3.7	2.6	3.4	-1.9	19.6	·
NC(N)=Nc1nc(C2COc3ccccc3O2)cs1 (stereo not drawn)	-167.2	-65.0	-239.1	-64.0	1.2	-113.8	-87.2
CNc1nc(SCC(=O)Nc2ccc(Cl)c(Cl)c2)nc(N2CCOCC2)n1	7.2	18.6	-8.6	19.3	-3.8	43.1	·
CCN(CC)S(=O)(=O)c1ccc(C(=O)NC(C)(C)C)cc1	1.2	1.3	9.4	-23.9	-11.9	-6.9	·
O=C(CCc1nc2ccccc2c(=O)[nH]1)OCc1cccc(C(F)(F)F)c1	11.6	3.0	-3.4	-0.7	-2.5	-17.0	·
Cc1ccc(C(=O)NC2CCCC2)s1	8.7	-10.8	-9.5	-23.6	3.3	19.4	·
COc1cc(CNC2CCCC2)cc(OC)c1	-4.3	2.3	2.7	16.7	1.4	-2.4	·
CC(=O)c1ccc(NC(=S)N(C)C2CCN(C)CC2)cc1	0.2	-12.3	13.2	5.3	11.9	-23.0	·
O=C(COc1ccccc1)NC(=S)Nc1ccc2c3c(cccc13)CC2	-13.4	-0.1	-19.2	2.0	12.3	26.6	·
COc1ccc(Cl)cc1NC(=O)CN(C)C(=O)c1cc2c(F)cccc2s1	58.1*	-1.8	1.4	·	47.1	40.4	17.1
Cc1ccnc(NC(=O)c2cc3cc(F)ccc3s2)c1	-168.6	-134.5	-171.7	-37.2	18.3	-139.7	-119.1
CCc1ccc(Nc2n[n+](-c3ccccc3)c(-c3cccc(C)c3)s2)cc1	8.9	69.9*	-8.5	·	26.5	3.2	·
Cc1[nH]c2ccccc2c1/C=C/c1nc2ccccc2c(=O)[nH]1	-167.7	-33.0	-134.1	-98.2	30.2	-94.9	-32.8
Cc1occc1C(=O)N/N=C/c1ccc(-c2ccccc2)cc1	-206.4	-163.1	-239.4	-29.1	-5.2	-124.1	-72.4
Cc1ccccc1NC(=O)C1CCN(C(=O)N2CCOc3ccccc32)CC1	7.4	-9.0	-7.8	-15.4	-13.5	21.8	·
COc1ccc(N(S(=O)(=O)c2ccccc2)S(=O)(=O)c2ccccc2)c(N)c1	50.6*	-3.0	-1.3	-2.6	30.4	36.6	3.9
O=[N+]([O-])c1ccccc1/C=C/c1ccc2ccccc2n1	-153.0	-28.3	-192.8	-138.4	-2.2	-211.1	-77.9
CN(CC1CCCO1)S(=O)(=O)c1ccc(C(=O)Nc2ccccc2F)cc1 (stereo not drawn)	-10.5	-14.5	5.4	-14.7	-6.7	21.8	·
CN1CCN(c2ccc(NC(=O)c3ccc4ccccc4c3)cc2)CC1	-155.3	16.4	-225.3	85.3*	-0.8	42.7	-48.5
Cc1ccc(-c2[nH]ncc2C(=O)c2ccc(Br)cc2)c(O)c1	-7.0	8.7	-27.3	-11.2	18.0	39.1	·
CCOc1ccc2c(c1)OC(c1ccc(C)cc1)(C(F)(F)F)NC2=O (stereo not drawn)	60.2*	27.8	10.4	95.8*	57.8	28.4	41.2
CC1C(=O)Nc2ccc(S(=O)(=O)NCCc3ccc(Cl)cc3)cc2NC1=O (stereo not drawn)	10.6	0.7	9.8	-23.9	1.9	1.6	·
COc1ccc(CCC(=O)OCC(=O)N(CC(C)C)c2c(N)n(Cc3ccccc3)c(=O)[nH]c2=O)cc1	-3.5	1.1	1.5	-0.1	-2.0	17.7	·
